Data from PubChem BioAssay (Tox21).
Where “and” joins values, the source holds several entries; their conditions need not be identical. Equal entries are not always repeated. Results filed as inconclusive are left out. Entries that show only a call come without a potency. Where a structure was tested more than once in an assay, its records may differ in their call. Calls of active or inactive are those of the source. Calls come from the whole dose curve; as a rule, active = well fitted cell-killing curve with a large enough effect in the repeat runs; inconclusive = weak or mixed curves, or effect the other way; inactive = flat fitted curve, though single readings scatter.

experiment: qHTS RealTime-Glo MT Cell Viability Assay in HepG2 cells - 40 hour (AID 1224870); conditions: RealTime-Glo luminescence; series mostly up to 76.8 µM; note: nearly all actives have a fitted effect of over 50% in size
Description: National Center for Advancing Translational Sciences [NCATS]
NIH Chemical Genomics Center [NCGC]
U.S. Environmental Protection Agency [EPA]
National Institutes of Environmental Health Sciences [NIEHS]
National Toxicology Program [NTP]
U.S. Food and Drug Administration [FDA]
Measure of cell viability is critical in the cell-base assay. Analysis of cell viability is necessary for the characterization of cell responses to cytotoxic drugs and environmental stress. A RealTime-Glo MT Cell Viability Assay to monitor cell viability in real time of continues cell culture during 40 hours of compound treatment was used to screen Tox21 10K library compounds in HepG2 cells. The RealTime-Glo MT Cell Viability Assay is a nonlytic, homogeneous, bioluminescent method to measure cell viability in real time using a simple, plate-based method. The assay involves adding NanoLuc luciferase and a cell-permeant prosubstrate to cells in culture. Viable cells reduce the proprietary prosubstrate to generate a substrate for NanoLuc luciferase. This substrate diffuses from cells into the surrounding culture medium, where it is rapidly used by the NanoLuc Enzyme to produce a luminescent signal. The signal correlates with the number of viable cells, making the assay well suited for cytotoxicity studies.
Tox21 Assay Protocol Summary:
The mixture of HepG2 cell suspension and reagents were dispensed at 600cells/6 ul/well in 1536-well tissue culture treated black solid bottom plates using a Multidrop dispenser. After the assay plates were incubated at a 37 C/5% CO2 incubator for 5 hours, 23 nL of compounds dissolved in DMSO, positive and negative controls was transferred to the assay plate by a pintool work station. The plates were incubated at 37 C for 40 hours. The luminescence intensity were measured at 0h, 8h, 16h, 24h, 32h and 40h time points using ViewLux plate reader during compound treatment.
Potency is the fitted concentration of half-maximal effect.

SMILES | Potency
CCCC[N+](=O)[O-] | inactive
C=CC(=O)OCCN(C)C | inactive
CC1=C2[C@H]3OC(=O)[C@@H](C)[C@@H]3CC[C@@]2(C)C=CC1=O | inactive
O=C(Cl)c1ccccc1 | inactive
CCNc1nc(NCC)nc(SC)n1 | inactive
CCNP(=S)(OC)O/C(C)=C/C(=O)OC(C)C (stereo not given) | inactive
CNC(=O)NC(O)C(Cl)(Cl)Cl (stereo not given) | inactive
CC(C)[N+](C)(CCC(C(N)=O)(c1ccccc1)c1ccccc1)C(C)C | 19 µM (active)
NNCc1ccccc1 | inactive
O=C(Cl)C(Cl)(Cl)Cl | inactive
CCCOc1nn(C(=O)NS(=O)(=O)c2ccccc2C(=O)OC)c(=O)n1C | inactive
C#CCOC(=O)/C=C(C)/C=C/CC(C)CCCC(C)C (stereo not given) | inactive
CN1COCN(Cc2cnc(Cl)s2)/C1=N\[N+](=O)[O-] | inactive
O=P(O)(O)CN(CP(=O)(O)O)CP(=O)(O)O | inactive
CN(C)C(=O)Oc1cc(OC(=O)N(C)C)cc(C(O)CNC(C)(C)C)c1 (stereo not given) | inactive
CCN[C@H](C)Cc1cccc(C(F)(F)F)c1 | inactive
BrCc1ccc(Br)cc1 | inactive
C=CCC1(C(C)CC)C(=O)NC(=O)NC1=O (stereo not given) | inactive
OP(O)c1ccccc1 | inactive
O=C1CCCCC1Cl (stereo not given) | inactive

SMILES | Potency
CC(=O)CN(CC(C)=O)N=O | inactive
C[C@H](CN1CCOCC1)C(C(=O)N1CCCC1)(c1ccccc1)c1ccccc1 | inactive
C/C=C/CC#N | inactive
CCCCCCCCSC(=O)Oc1cc(Cl)nnc1-c1ccccc1 | inactive
CC(C)c1ccc(O)cc1 | inactive
CN(C)CCN(C)C | inactive
CC(C)(N)Cc1ccccc1Cl | inactive
CN=CNc1ccc(C)cc1C | inactive
COC[C@@H](NC(C)=O)C(=O)NCc1ccccc1 | inactive
CN(CCO)CCO | inactive
O=C1C2CC=CCC2C(=O)N1SC(Cl)(Cl)Cl (stereo not given) | inactive and 19.2 µM (active)
CCOc1cc(OP(=S)(OC)OC)nc(CC)n1 | inactive
CCCCOC(C)=O | inactive
O=[N+]([O-])c1cccc(CCl)c1 | inactive
O=P(O)(O)c1ccccc1 | inactive
NCC1(CC(=O)O)CCCCC1 | inactive
Nc1c(Cl)c(F)nc(OCC(=O)O)c1Cl | inactive
C[C@H]1CCCC(=O)CCC/C=C/c2cc(O)cc(O)c2C(=O)O1 | inactive
CCN(CCO)CCO | inactive
Oc1ccc2c3c1O[C@H]1[C@@H](O)C=C[C@H]4[C@@H](C2)NCC[C@@]341 | inactive
